What all share (assay): NCI-60 one-dose screen, 48 h (100 = growth as untreated, 0 = no growth, -100 = all killed)
Common to all, as to conditions: 10 µM unless noted

Assay [1] has as its system NCI-H23 lung.
The subject of assay [2] is NCI-H226 lung.
The subject of assay [3] is NCI-H322M lung.
Assay [4] relates to HOP-62 NSCLC.
Assay [5] has as its system NCI-H460 lung.
Assay [6] relates to HOP-92 NSCLC.
In assay [7] the test system is NCI-H522 lung.
For assay [8], the system named is A549/ATCC NSCLC.
For assay [9], the system named is 786-0 renal.
For assay [10], the system named is COLO 205 colon.
Assay [11] deals with DU-145 prostate.
The test system of assay [12] is K-562 leukemia.
Assay [13] relates to MALME-3M melanoma.
For assay [14], the system named is MDA-MB-231 breast.
Assay [15] has as its system RXF 393 renal.
Assay [16] has as its system SF-268 CNS.
Assay [17] has as its system SF-295 CNS.
Assay [18] concerns SF-539 CNS.
The subject of assay [19] is UACC-257 melanoma.
The subject of assay [20] is M14 melanoma.

This is part of a sample that, as a whole, favours compounds with a hit. Of some 83,000 tested, about 20% had one in any assay.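 Percent growth is the endpoint: 0 to 100 indicates growth inhibition (40 means 60% inhibition), 0 means no net growth, and negative values indicate cell death.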 A number with no mark means an inactive call. The source made the active and inactive calls. The calls were made as follows: active = growth percent below 10; inactive = the rest.

On to `COc1ccc(C(=O)/C=C/c2ccc(Cl)cc2)cc1S(N)(=O)=O`, for which the growth in assay [1] is 87.8%; in [2], 84.3%; in [3] it was 29.1%; in assay [4], 53.6%; in assay [5], 65.8%; in assay [6], -26.6% (active). Also, the growth is 56.9% in [7]; 54.5% in assay [8]; -30.7% (active) in [9]; 60.6% in assay [10]; 90.8% in assay [11]; 3.05% (active) in assay [12]. The growth in [13] was 90.1%; in [14], 65.8%; in assay [15] it was 97.4%; in [16] it was 91.7%; in assay [17], 98.3%; in assay [18] it was 17.7%. Moreover, the figures for the growth in [19] and in assay [20] were 87.1% and -57.3% (active), respectively.
For `CNC(=O)c1cc(Oc2ccc3nc(NC(=O)NC(C)C)sc3c2)ccn1`, the growth is 87.5% in [1]; 79.2% in assay [2]; 95.2% in assay [3]; 75.6% in [4]; 86.8% in assay [5]; 63.3% in [6]. The growth was 59.3% in assay [7]; 64.3% in assay [8]; 80.3% in assay [9]; 78.8% in [10]; 98.8% in [11]; 7.14% (active) in assay [12]. Moreover, the growth in [13] was 86.2%; in assay [14], 79.5%; in assay [15], 95.4%; in assay [16], 89.8%; in assay [17] it was 77.5%; in assay [18] it was 76.9%. Also, the growth is 73.7% in assay [19] and 50.5% in assay [20].
Take `C#C[C@]1(O)CC[C@H]2[C@@H]3CC=C4c5sc(-c6ccccc6)nc5CC[C@]4(C)[C@H]3CC[C@@]21C`: the growth in assay [1] is 84.1%; in [2], 99.6%; in assay [3], 86.7%; in assay [4], 99.5%; in assay [5] it was 75.5%; in [6] it was 77%. For the same molecule, the growth in assay [7] is 77.9%; in assay [8], 101%; in [9], 42.9%; in assay [10] it was 116%; in assay [11] it was 96.1%; in assay [12] it was 17.6%. In addition, the growth in assay [13] was 97.5%; in assay [14] it was 89%; in [15], 32.3%; in [16] it was 83.4%; in assay [17] it was 41.4%; in [18], 31.6%. Moreover, the growth in assay [19] was 84.6%; in assay [20], 78.9%.
Consider `CC1=C2[C@@H](CC1)[C@]1(C)O[C@@](C(C)C)(C[C@H]1OC(=O)CO)[C@H]2OC(=O)CCCc1ccccc1`, for which the growth in assay [1] is 81.4%; in assay [2] it was 61.4%; in assay [3], 90%; in assay [4], 39.5%; in assay [5], 68%; in assay [6] it was 37.4%. In addition, the growth in assay [7] is 45.1%; in assay [8], 58.4%; in assay [9], 79.2%; in [10], 55.1%; in assay [11] it was 75.8%; in [12], 53.9%. Also, the growth is 57.3% in assay [13]; 88.2% in [14]; 86.2% in assay [15]; 73.4% in assay [16]; 78.5% in [17]; 96.6% in assay [18]. In addition, the figures for the growth in assay [19] and in [20] were 85.1% and 77.5%, respectively.
As for `COc1cccc(C2C(C#N)=C(N)Oc3c2ccc2ccccc32)c1` (stereo not given), the growth in [1] is 28.4%; in [2] it was 47.1%; in assay [3], 41.7%; in assay [4], 39.6%; in [5], 8.32% (active); in assay [6] it was 46.5%. Moreover, the growth was 7.11% (active) in [7]; 26.2% in assay [8]; 20.6% in [9]; -41.8% (active) in [10]; 16.9% in assay [11]; 6.44% (active) in assay [12]. Further, the growth in assay [13] is 54.4%; in [14], 24.2%; in assay [15], 40.7%; in assay [16] it was 30.9%; in assay [17], 23.5%; in assay [18] it was -12% (active). The growth in [19] is 82%; in assay [20], 9.7% (active).
On to `Clc1nc(N2CCC[N+]3(CC2)CC[N+]2(CCCNCC2)CC3)nc(N2CCC[N+]3(CC2)CC[N+]2(CCCNCC2)CC3)n1` (stereo not given), for which the growth in [1] is 89.2%; in [2], 68.4%; in assay [3] it was 99.7%; in [4], 91.1%; in assay [5], 76.8%; in assay [6], 131%. In addition, the growth in assay [7] is 94%; in assay [8], 86.1%; in [9] it was 72.8%; in assay [10], 106%; in [11], 91%; in assay [12], 104%. Moreover, the growth in assay [13] is 3.84% (active); in [14] it was 86.5%; in assay [15], 100%; in assay [16], 76.8%; in assay [17], 104%; in assay [18], 87.5%. Moreover, the growth is 81.3% in [19] and 103% in assay [20].
`CN1CC(c2ccccc2)C(C(=O)c2ccc(Br)cc2)C12C(=O)Nc1ccccc12` (stereo not given): the growth in assay [1] is 96.2%; in [2], 90.5%; in assay [3], 103%; in [4], 94.8%; in assay [5] it was 99.4%; in assay [6], 86.3%. Also, the growth in [7] was 83%; in [8] it was 92.2%; in [9], 97.8%; in [10] it was 112%; in [11], 104%; in assay [12], 75.3%. Also, the growth is 99.4% in assay [13]; 94.7% in assay [14]; 92.6% in [15]; 91.2% in [16]; 93.9% in assay [17]; 102% in assay [18]. Besides, the growth was 103% in assay [19] and 102% in assay [20].
`CCOC(=O)c1c(Nc2nc3ccccc3s2)sc2c1CCC(=O)C2`: the growth was 26.3% in assay [1]; 91.9% in assay [2]; 85% in assay [3]; 66.4% in assay [4]; 34% in [5]; 85.4% in assay [6]. The growth in assay [7] was 8.13% (active); in assay [8], 68.8%; in [9], 66%; in assay [10] it was 65.9%; in [11], 84.8%; in [12] it was 10.2%. The growth in [13] was 93.9%; in assay [14], 79.4%; in [15], 83.6%; in assay [16] it was 71%; in [17], 86.3%; in assay [18], 46.8%. Besides, the growth in assay [19] was 92.7%; in [20], 58.6%.

The values are drawn from PubChem BioAssay (NCI).
